Results filed as inconclusive are left out. Entries that show only a call come without a potency. Values without a mark were called inactive. Activity calls are given as the source filed them. Calls come from the whole dose curve; as a rule, active = well fitted cell-killing curve with a large enough effect; inconclusive = small, poorly fitted or top-dose-only effect; inactive = flat fitted curve, though single readings scatter.
Assay: qHTS of pediatric cancer cell lines to identify multiple opportunities for drug repurposing: Primary screen for TC32 cells (AID 1347089); note: nearly all actives have a fitted effect of over 60% in size
Settings: TC32 Ewing sarcoma viability, CellTiter-Glo luminescence, 48 h; series mostly up to 45.8 µM
Summary of the method: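 A viability screen of TC32 cells was run over 48 h, with primary MIPE doses spanning 0.78 nM–46 µM and NPC doses 0.59 nM–46 µM. ATP luminescence (CellTiter-Glo) served as the read-out.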

Row | Structure (SMILES) | Potency | activity change, negative = cytotoxic
1 | CN(C)CCN1C(=O)c2ccccc2N(C)c2ccccc21 | inactive | –
2 | NCCNc1cccc2ccccc12 | inactive | –
3 | CCCCCCCC/C=C\CCCCCCCCN | inactive | –
4 | COc1ccc2c(c1)c1c3n2CCN(C)C3=NCC1 | inactive | –
5 | Cc1c(-c2ccccc2)oc2c(C(=O)OCCN3CCCCC3)cccc2c1=O | inactive | –
6 | CC[N+](C)(CC)CCOC(=O)C(O)(c1ccccc1)C1CCCCC1 (configuration not stated) | inactive | –
7 | CC(=O)N[C@@H](CCC(=O)O)C(=O)O | inactive | –
8 | Cc1cc(NS(=O)(=O)c2ccc(N)cc2)nc(C)n1 | inactive | –
9 | O=C(O)C1(C(=O)O)CCC1.[NH2-].[NH2-].[Pt+2] | inactive | –
10 | CC1(COc2ccc(CC3SC(=O)NC3=O)cc2)CCCCC1 (configuration not stated) | inactive | –
11 | Cc1ccc(S(=O)(=O)NC(=O)NC2CCCC2)cc1 | inactive | –
12 | CCOc1cc(OCC)c(C(=O)CCC(=O)O)cc1OCC | inactive | –
13 | COc1ccc(/C=N/NC(=O)c2ccncc2)cc1OC | inactive | –
14 | N=C(N)N1CCc2ccccc2C1 | – | 1.67% [at 4.81 µM]
15 | Cc1cc(C)cc(OCC2CNC(=O)O2)c1 (configuration not stated) | inactive | –
16 | CC(C)(C)NC[C@H](O)COc1cccc2c1CCCC2=O | inactive | –
17 | O=C(Nc1cccc(C2=NCCN2)c1)Nc1cccc(C2=NCCN2)c1 | inactive | –
18 | CCCCCCCCCCCCCCCCO | inactive | –

Row | Structure (SMILES) | Potency | activity change, negative = cytotoxic
19 | CCOC(=O)Nc1ccc2c(c1)N(C(=O)CCN1CCOCC1)c1ccccc1S2 | inactive | –
20 | NS(=O)(=O)c1cc(C(=O)O)cc(N2CCCC2)c1Oc1ccccc1 | inactive | –
21 | CC(CNC1CCCCC1)OC(=O)c1ccccc1 (configuration not stated) | inactive | –
22 | CCCCN1C[C@H](O)[C@@H](O)[C@H](O)[C@H]1CO | inactive | –
23 | Cc1cccc(C)c1NC(=O)CN1CCCCCC1 | inactive | –
24 | CCC(Cc1c(I)cc(I)c(N)c1I)C(=O)O (configuration not stated) | inactive | –
25 | CC(C)CCCC(C)N (configuration not stated) | inactive | –
26 | O=C(Nc1ccc([N+](=O)[O-])cc1)Nc1ccc([N+](=O)[O-])cc1 | inactive | –
27 | C#C[C@]1(O)CC[C@H]2[C@@H]3CCC4=CC(=O)CC[C@@H]4[C@H]3CC[C@@]21CC | inactive | –
28 | Cc1cccc(C)c1NC(=O)c1ccccc1C(=O)O | inactive | –
29 | CCN(CC)CCOC(=O)C1(c2ccccc2)CCCC1 | inactive | –
30 | CC1(C)OC[C@@H]2O[C@@]3(C(=O)O)OC(C)(C)O[C@H]3[C@@H]2O1 | inactive | –
31 | CCCCCCCCCCCCCCCC(=O)O | inactive | –
32 | CN1CCN(c2c(F)cc3c(=O)c(C(=O)O)cn4c3c2SCC4)CC1 | inactive | –
33 | OC[C@H]1O[C@@H](Oc2ccc(O)cc2)[C@H](O)[C@@H](O)[C@@H]1O | inactive | –
34 | CC(=O)Nc1ccc(CC(=O)O)cc1 | inactive | –
35 | Oc1ccccc1C=NCc1ccccc1 | inactive | –
36 | CC1CCc2c(N3CCC(O)CC3)c(F)cc3c(=O)c(C(=O)O)cn1c23 (configuration not stated) | inactive | –

Assay: qHTS of pediatric cancer cell lines to identify multiple opportunities for drug repurposing: Primary screen for DAOY cells (AID 1347090); note: nearly all actives have a fitted effect of over 55% in size
Settings: DAOY medulloblastoma viability, CellTiter-Glo luminescence, 48 h; series mostly up to 46 µM
Summary of the method: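 Viability measured as metabolically active cells via CellTiter-Glo luminescence following 48 hours of compound exposure, 11-point dilutions in confirmatory testing. 500-1,000 cells/well plated 5 hours before dosing; controls were DMSO and 2.3 µM bortezomib.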

Row | Structure (SMILES) | Potency | activity change, negative = cytotoxic
37 | CN(C)CCN1C(=O)c2ccccc2N(C)c2ccccc21 | inactive | –
38 | NCCNc1cccc2ccccc12 | inactive | –
39 | CCCCCCCC/C=C\CCCCCCCCN | inactive | –
40 | COc1ccc2c(c1)c1c3n2CCN(C)C3=NCC1 | inactive | –
41 | Cc1c(-c2ccccc2)oc2c(C(=O)OCCN3CCCCC3)cccc2c1=O | inactive | –
42 | CC[N+](C)(CC)CCOC(=O)C(O)(c1ccccc1)C1CCCCC1 (configuration not stated) | inactive | –
43 | CC(=O)N[C@@H](CCC(=O)O)C(=O)O | inactive | –
44 | Cc1cc(NS(=O)(=O)c2ccc(N)cc2)nc(C)n1 | inactive | –
45 | O=C(O)C1(C(=O)O)CCC1.[NH2-].[NH2-].[Pt+2] | inactive | –
46 | CC1(COc2ccc(CC3SC(=O)NC3=O)cc2)CCCCC1 (configuration not stated) | inactive | –
47 | Cc1ccc(S(=O)(=O)NC(=O)NC2CCCC2)cc1 | inactive | –
48 | CCOc1cc(OCC)c(C(=O)CCC(=O)O)cc1OCC | inactive | –
49 | COc1ccc(/C=N/NC(=O)c2ccncc2)cc1OC | inactive | –
50 | N=C(N)N1CCc2ccccc2C1 | – | -21.6% [at 4.84 µM]
51 | Cc1cc(C)cc(OCC2CNC(=O)O2)c1 (configuration not stated) | inactive | –
52 | CC(C)(C)NC[C@H](O)COc1cccc2c1CCCC2=O | inactive | –
53 | O=C(Nc1cccc(C2=NCCN2)c1)Nc1cccc(C2=NCCN2)c1 | inactive | –
54 | CCCCCCCCCCCCCCCCO | inactive | –

Row | Structure (SMILES) | Potency | activity change, negative = cytotoxic
55 | CCOC(=O)Nc1ccc2c(c1)N(C(=O)CCN1CCOCC1)c1ccccc1S2 | inactive | –
56 | NS(=O)(=O)c1cc(C(=O)O)cc(N2CCCC2)c1Oc1ccccc1 | inactive | –
57 | CC(CNC1CCCCC1)OC(=O)c1ccccc1 (configuration not stated) | inactive | –
58 | CCCCN1C[C@H](O)[C@@H](O)[C@H](O)[C@H]1CO | inactive | –
59 | Cc1cccc(C)c1NC(=O)CN1CCCCCC1 | inactive | –
60 | CCC(Cc1c(I)cc(I)c(N)c1I)C(=O)O (configuration not stated) | inactive | –
61 | CC(C)CCCC(C)N (configuration not stated) | inactive | –
62 | O=C(Nc1ccc([N+](=O)[O-])cc1)Nc1ccc([N+](=O)[O-])cc1 | inactive | –
63 | C#C[C@]1(O)CC[C@H]2[C@@H]3CCC4=CC(=O)CC[C@@H]4[C@H]3CC[C@@]21CC | inactive | –
64 | Cc1cccc(C)c1NC(=O)c1ccccc1C(=O)O | inactive | –
65 | CCN(CC)CCOC(=O)C1(c2ccccc2)CCCC1 | inactive | –
66 | CC1(C)OC[C@@H]2O[C@@]3(C(=O)O)OC(C)(C)O[C@H]3[C@@H]2O1 | inactive | –
67 | CCCCCCCCCCCCCCCC(=O)O | inactive | –
68 | CN1CCN(c2c(F)cc3c(=O)c(C(=O)O)cn4c3c2SCC4)CC1 | inactive | –
69 | OC[C@H]1O[C@@H](Oc2ccc(O)cc2)[C@H](O)[C@@H](O)[C@@H]1O | inactive | –
70 | CC(=O)Nc1ccc(CC(=O)O)cc1 | inactive | –
71 | Oc1ccccc1C=NCc1ccccc1 | inactive | –
72 | CC1CCc2c(N3CCC(O)CC3)c(F)cc3c(=O)c(C(=O)O)cn1c23 (configuration not stated) | inactive | –
